# HCMV antiviral: blocks human cytomegalovirus replication; HFF cells, HCMV-luciferase reporter, 72 h; hits give low values; activity change, negative = inhibition, % at 57.5 µM; 410,000 tested, 4.5% active; in the data active = activity change below about -60%; inconclusive = no clear call, values can overlap the other calls; inactive = above about -39%
#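 Cell-based, HFFs, 1000 cells/well, 16 h 37C; cpds in DMSO + HCMV-luc, MOI 1 PFU/cell; 72 h 37C; OneGlo luminescence after 5 min RT; norm. to buffer vs Salinomycin 10uM.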
# Pf growth 96h: P. falciparum growth inhibition at 96 hour, primary screen for plastid delayed-death inhibitors | 320,000 tested, 6.9% active | AID 504834 | Potency, µM (doses to about 28.7 µM), usual class: inhibitors | P. falciparum luciferase reporter growth, 96 h
#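 Cell-based qHTS: luciferase-tagged P. falciparum in erythrocytes (2% hematocrit, 0.05% parasitemia final) incubated with compounds for 96 hours, 37 C, 5% CO2; luciferase detection reagent then added and luminescence measured.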
# Marburg entry inh: blocks Marburg virus binding to or entry into cells; Marburg virus pseudotyped entry inhibition, cell reporter; Potency, µM (series often up to 37.8 µM), hits mostly inhibitors; 300,000 tested, 1.8% active; AID 540276; calls by dose curve; tested in HEK293 cells
# Pf growth 48h: P. falciparum growth inhibition at 48 hours (one generation). Potency, µM (series often up to 28.7 µM), most hits filed as inhibitors. 310,000 tested, 5.9% active. P. falciparum luciferase growth in erythrocytes, 48 h
#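 In quantitative HTS format, infected erythrocytes bearing luciferase-reporter parasites were treated for a single generation at 37 C. Luminescence after adding detection reagent served as the growth measure.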
# LASV entry inh: Lassa virus entry inhibition; 300,000 tested, 1.2% active; Potency, µM (titrated, usually from 37.9 µM), actives largely listed as inhibitors; Lassa virus pseudotype entry inhibition, cell reporter; calls by dose curve; tested in HEK293 cells; note: nearly all actives have a fitted effect of over 50% in size
# HCV inhibitor: blocks hepatitis C virus. Huh7.5.1 HCVcc-Cre infection, luciferase reporter, 44 h. Potency, µM (highest dose often 41.8 µM), most hits filed as inhibitors. 340,000 tested, 3.4% active. AID 651820
#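 1,000 cells/well; 4 h culture; + compound; + HCVcc-Cre (~0.5 moi); 44 h; luciferase substrate, RT 15 min; read 15 sec.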
# A number is an active result; - = inactive; ? = inconclusive; . = not tested or not shown; [ ] = remark or other dose. Shown are actives, neighbours in structure and some others; about 14% of the full set was active somewhere. Unless noted, calls come from the whole dose curve; as a rule, active = well fitted inhibition curve with a large enough effect; inconclusive = small, poorly fitted or top-dose-only effect, or another doubt; inactive = no such curve, though single readings can be large or run the other way.
SMILES,HCMV antiviral,Pf growth 96h,Marburg entry inh,Pf growth 48h,LASV entry inh,HCV inhibitor
CC1(C)Cc2c(C#N)c(SCCC#N)nc(N3CCOCC3)c2CO1,-,?,-,?,-,-
O=C(CCCC1=NS(=O)(=O)c2ccccc2N1)OCc1ccc(Cl)cc1,-,?,-,?,-,-
CO/N=C1\CCCc2c(C(=O)NN)sc(SC)c21,-66,-,?,-,?,-
CCn1c(SCc2ccc(Cl)c(Cl)c2)nnc1C(C)NC(=O)c1ccc(OC)cc1 (stereo not drawn),-,?,-,-,-,-
COc1ccc(C)cc1NC(=O)N1CCN(c2nnc(C)c3c(C)n(-c4ccccc4)nc23)CC1,-,.,.,.,-,.
Cn1cc(CN2CCC(C(O)c3cccs3)CC2)c(-c2cccc(Cl)c2)n1 (stereo not drawn),-,?,?,9.3µM,-,-
Cc1cc(=O)oc(C)c1C(=O)Nc1ccc2ncccc2c1,-,.,-,9.28µM,-,-
O=C(CCCn1c(=S)[nH]c2ccsc2c1=O)Nc1ccc(F)cc1,-,.,.,.,.,.
CSCC[C@H](NC(=O)[C@@H]1Cc2c([nH]c3ccccc23)C2c3ccccc3C(=O)N21)C(=O)NCC1CCCO1 (stereo partly drawn),-,9.3µM,.,?,.,-
O=C(Cc1n[nH]c(=O)c2ccccc12)Nc1cccc(S(=O)(=O)N2CCCCCC2)c1,-,?,.,9.3µM,.,?
Cc1cc(-c2ccc(C)c(S(=O)(=O)NCC3CCN(Cc4ccc(F)cc4)CC3)c2)on1,?,?,?,?,?,8.9µM
COCCNc1nc(Nc2ccccc2Cl)c2sccc2n1,-,.,.,.,.,.
Nc1nsnc1C(=O)NCCO,-,2.3µM,-,-,-,-
C=CCN(c1ccccc1OC)S(=O)(=O)c1cccc(C(=O)Nc2nnc(C3CC3)s2)c1,-,9.3µM,?,10µM,?,-
CN1CCN(S(=O)(=O)c2ccc(NC(=O)c3csc4ccccc34)cc2)CC1,-,.,-,4.7µM,-,10µM
CCCn1c(SCC(=O)NCc2ccc3c(c2)OCO3)n[nH]c1=O,-,-,.,-,.,-
Cc1ccc(C(=O)c2cc(Br)ccc2N)cc1,-,1.7µM,.,-,.,-
COC(=O)c1ccc(-c2ccco2)n1Cc1nc(-c2ccc(OC)c(OC)c2)oc1C,-,.,?,13µM,?,?
O=S(=O)(NCCc1ccccc1)c1ccc(N2CCCCS2(=O)=O)cc1,-,.,.,.,?,.
COc1ccc(-c2sc3cc4c(cc3c2-c2ccc3c(c2)OCCO3)OCO4)cc1,-,.,.,.,.,-
CCCCOc1cccc(C(=O)Nc2ccc3oc(-c4cccnc4)nc3c2)c1,-,.,.,.,-,.
CCCCc1nc(N2CCN(C(=O)c3ccco3)CC2)c(C#N)c2c1CCCC2,-,?,.,9.28µM,.,14.1µM
Cc1ccc(S(=O)(=O)N2CCN(C(=O)c3ccc(COc4ccccc4)o3)CC2)cc1,-,9.3µM,.,12µM,.,?
CCn1nc(C)cc1-c1nnc(Sc2ncc([N+](=O)[O-])s2)n1C,-96.3,-,.,-[0.00184 µM],.,3.55µM
CCn1c(SCC(=O)Nc2ccc3c(c2)oc2ccccc23)nnc1-c1ccc(N)cc1,?,?,-,.,?,11µM
SMILES,HCMV antiviral,Pf growth 96h,Marburg entry inh,Pf growth 48h,LASV entry inh,HCV inhibitor
CSc1nn(CCC#N)c(=O)[nH]c1=O,-,.,.,.,.,.
CCOC(=O)c1ccc(NC(=O)Cc2coc3cc(C)cc(C)c23)cc1,-,.,?,.,-,.
O=C(Nc1ccc2c(c1)OCO2)N[C@H]1CC[C@@]23CCCN2C(=O)CCC[C@H]3C1Cc1ccccc1 (stereo partly drawn),-,.,.,.,.,.
CCN(CC)CCNC(=O)c1cc2ccccc2nc1Cl,-,-,.,-,.,-
CN(CC(=O)Nc1ccc(Cl)cc1)C(=O)c1sccc1-c1ccccc1,-,?,.,-,.,13µM
COc1ccc2c(c1)Cc1cc(NC(=O)c3ccccc3-c3ccccc3C(=O)O)ccc1-2,-,.,.,.,.,.
Cc1ccc(S(=O)(=O)c2nnn3c2nc(NC2CCCCCC2)c2sccc23)cc1C,-,.,.,.,-,.
COc1cc2c(cc1NC(=O)CSc1nnc(Cc3cccs3)n1C)oc1ccccc12,-,-,-,-,-,10µM
Cc1ccc(C(=O)NCCc2nnc3ccc(SCC(=O)Nc4c(C)cc(C)cc4C)nn23)cc1,-,-,-,-,-,-
CCC(=O)N1CCN(c2nc(-c3ccccc3)c3c(c2C#N)CCCC3)CC1,-,-,-,.,?,10µM
Cn1c(SCc2ccc(Br)cc2)nc2c([nH]c3ccccc32)c1=O,-,.,.,.,-,.
CCOC(=O)c1ccc(NC(=O)c2nc[nH]c2C(=O)N[C@@H](C)C(=O)OC(C)(C)C)cc1,-,?,.,?,.,-
N#Cc1c(NC(=O)CSc2nnc(-c3ccccc3)o2)sc2c1CCCC2,-,-,?,?,-,-
O=C(Nc1cccc2ncccc12)c1ccc(F)cc1,-64,-,-,-,-,-
CCN(CC)C(=O)CSc1n[nH]c(=O)n1CCc1ccccc1,-,-,-,-,-,-
CC1CN(S(=O)(=O)c2cc(C(=O)NC(C)c3cccnc3)ccc2Cl)CC(C)O1 (stereo not drawn),-,.,-,.,-,-
CCOc1cc2[nH]c(=O)n(CCC(=O)N3CCN(c4ccccc4OC)CC3)c(=O)c2cc1OCC,-,12µM,-,?,-,-
CCOC(=O)N1CCN(C(=O)CCn2c(=S)[nH]c3ccsc3c2=O)CC1,-,9.3µM,?,-,-,-
O=C(C1=C(O)C(=O)N(c2ncccn2)[C@@H]1c1cccc(Cl)c1)c1ccco1,.,.,-,.,.,.
CC1CCCN(CC(O)COCC2COc3ccccc3O2)C1 (stereo not drawn),-,-,-,-,-,-
CCCOc1ccccc1OCC(=O)Nc1ccc(S(=O)(=O)N2CCCCC2)cc1,-,10µM,?,?,?,?
O=C(COc1ccc(S(=O)(=O)N2CCCCC2)cc1)N1CCOCC1,-,?,-,-,-,-
COc1cc(C(=O)Nc2nc3ccccc3[nH]2)ccc1OC(F)F,-,-,?,-,?,8.9µM
O=C(Nc1cccc2c1CCCC2)c1cc(C2CCCCN2C(=O)c2cccs2)on1 (stereo not drawn),-,.,.,.,.,.
CCCCc1ccc(NC(=S)N2CCN(C(=O)c3ccco3)CC2)cc1,-,?,-,-,?,-
O=C(Nc1ccc(O)cc1)c1ccccc1OCc1ccccc1,-77,?,.,?,.,14µM
O=C(NC1CCCCC1)C(c1ccccc1F)N(C(=O)c1csnn1)C1CCCC1 (stereo not drawn),-60,?,?,-,-,-
COc1ccc(Cn2c(=O)[nH]c3cc(C(=O)NCCC(C)C)ccc3c2=O)cc1,-,.,-,.,?,.
